# Source: publication PMC4552634, “A New Set of Chemical Starting Points with Plasmodium falciparum Transmission-Blocking Potential for Antimalarial Drug Discovery” (PLoS ONE, 2015)
# Screen size: about 13,000 compounds; about 3,200 (25%) showed an effect of 50% or more. This is one part of the list.
# System: P. falciparum stage V gametocytes
# Set-up: BacTiter-Glo ATP luminescence viability of purified stage V gametocytes in 384-well plates, per cent inhibition versus DMSO
# Settings: 48 h, 5 µM; inhibitor
row,Compound,% Inhibition [%]
1,COc1ccc(CC2(c3ccc(F)cc3)N=C(N)N(CCCc3ccc(F)c(F)c3)C2=O)cc1 (centres unmarked) [TCMDC-136542],-2.474
2,N#Cc1c(F)cc(N2CCC(NCC[C@H](N)Cc3ccc(F)c(F)c3)CC2)cc1F [TCMDC-132121],103.9
3,O=C(Nc1ccc(-c2csc(-c3nc4ccccc4[nH]3)c2)cc1)Nc1ccc(Cl)c(Cl)c1 [TCMDC-133271],-42.33
4,Oc1cccc2ccc(Nc3ccccn3)nc12 [TCMDC-125567],43.59
5,N#Cc1cccc(NC(=O)Nc2ccc3c(c2)CCN(C2CCC2)CC3)c1 [TCMDC-136005],22.54
6,CN(C)CCN(C)Cc1ccc(-c2ccc3c(Nc4ccc(Oc5ccccn5)cc4)ccnc3c2)o1 [TCMDC-138426],89.24
7,O=C(Nc1cccnc1)c1cc(-c2cccnc2)nc2ccc(Cl)cc12 [TCMDC-124361],-11.56
8,O=C(COc1ccccc1Cl)N1CCc2cc3nccc(N4CCN5CCC[C@H]5C4)c3cc21 [TCMDC-140049],15.14
9,Cc1ccc(F)c(OCC2CCN(c3ncc(C(=O)NC4CC4)cc3Cl)CC2)c1 [TCMDC-134038],21.14
10,CC(C)CSc1cc(C(=O)Nc2cc(Cl)ccc2O)ccn1 [TCMDC-138874],-25.81
11,O=C(NC1CCN(Cc2ccccc2)CC1)c1ccc(-c2nc3cc(Cl)c(Cl)cc3[nH]2)c(F)c1 [TCMDC-140083],2.132
12,CCCn1c(Sc2ccc(C#N)c([N+](=O)[O-])c2)nnc1-c1cc(OC)cc(OC)c1 [TCMDC-135577],43.88
13,CC[C@H]1CN2CC[C@H]1C[C@H]2[C@H](O)c1cc(-c2cccc(Cl)c2)nc2ccc(OC)cc12 [TCMDC-141215],86
14,O=C(Nc1cccc(CN2CCCN(Cc3ccsc3)CC2)c1)c1cc2ccccc2s1 [TCMDC-134612],-54.77
15,CC(C)C1CCc2nc(N)nc(N)c2C1 (centres unmarked) [TCMDC-137947],0.4281
16,Cc1ccc(Nc2ccnc(Nc3ccc4c(c3)CS(=O)(=O)C4)n2)cc1O [TCMDC-138484],-40.59
17,COc1cc(-c2nc3c4ccccc4c4ccccc4c3[nH]2)cc(OC)c1OC [TCMDC-123980],2.227
18,O=[N+]([O-])c1ccc(C=NNc2nc3ccccc3[nH]2)cc1 [TCMDC-124105],-75.71
19,O=C(Cc1cccc(O)c1)Nc1ccc(-c2cccc(-c3nc4ccc(C(F)(F)F)cc4[nH]3)c2)cc1 [TCMDC-132176],0.6072
20,O=C(NC1CCN(Cc2ccccc2)CC1)c1ccc(-c2nc3cc4ccccc4cc3[nH]2)s1 [TCMDC-140122],18.76
21,CN1CCCC(CN2CCN(Cc3cccc(-c4csc(-c5nc6ccccc6[nH]5)c4)c3)CC2)C1 (stereo not drawn) [TCMDC-133913],1.76
22,CCOC(=O)c1cn(CC)c2cc(N3CCCCC3)c(F)cc2c1=O [TCMDC-124156],35.74
23,O=C(/C=C/c1ccc(Cl)c(Cl)c1)NCCCCCN1CCC(NC(=S)Nc2cccc(Cl)c2)CC1 [TCMDC-135899],-1.091

row,Compound,% Inhibition [%]
1,COc1ccc(-n2cc(CNCCCn3ccnc3)c(-c3cccc(F)c3)n2)cc1 [TCMDC-124651],46.38
2,CCOC(=O)c1cnc2c(C(F)(F)F)cccc2c1Nc1ccc(O)cc1 [TCMDC-125649],-55.53
3,CNC(=O)c1ccccc1Nc1nc(Nc2cccc(CS(C)(=O)=O)c2)ncc1C [TCMDC-133809],64.95
4,COc1cc(OC)cc(-c2nn(-c3ccc([N+](=O)[O-])cc3C#N)c(=S)n2CC2CCCO2)c1 (centres unmarked) [TCMDC-134716],96.39
5,COc1ccc(C(=O)C2CC2CN2CC=C(c3c(C)[nH]c4ccccc34)CC2)cc1 (centres unmarked) [TCMDC-136872],7.556
6,Cn1cnc(-c2ccc3c(c2)CCN(CCC2CCC(NC(=O)/C=C/c4ccc(F)cc4)CC2)CC3)c1 (centres unmarked) [TCMDC-140338],59.86
7,COc1ccc(C(=O)N2CCN(c3ccc([N+](=O)[O-])c(NC4CC4)c3)CC2)cc1Br [TCMDC-123659],105.4
8,COc1ccc2nc3cc(Cl)ccc3c(Nc3ccc(C(=O)O)cc3)c2c1.Cl [TCMDC-138029],43.24
9,Cc1nc(N)nc(N)c1Oc1cccc(Cl)c1 [TCMDC-137376],-5.588
10,CCOC(=O)c1[nH]c2ccc(F)cc2c1NC(=O)CN1CCN(c2cccc(C(F)(F)F)c2)CC1 [TCMDC-124048],-41.18
11,CC(=O)Nc1ccc(OCCN(CC(C)C)c2ccc(C#N)c(C(F)(F)F)c2)c(Cl)c1 [TCMDC-137002],29.5
12,COCCNCc1cccc(-c2ccc(CNC3CCN(Cc4ccccc4)CC3)cc2)c1 [TCMDC-140489],85.27
13,COc1ccccc1N1CCN(C(C(=O)NCc2cccc(F)c2)c2ccc(C)cc2)CC1 (centres unmarked) [TCMDC-135502],14.65
14,COc1cc(Nc2nccc(N3CCC(NC(=O)Nc4cc(C)ccc4C)C3)n2)cc(OC)c1OC (centres unmarked) [TCMDC-133626],-44.43
15,O=C(NCc1ccc(C(=O)NC2CCCCC2)cc1)c1ccc(O)c(-c2ccc(Cl)c(Cl)c2)c1 [TCMDC-140825],-4.793
16,CS(=O)(=O)N1CC2(CCN(CCC(NC(=O)Nc3ccccc3)c3ccc(Cl)c(Cl)c3)CC2)c2ccccc21 (stereo not drawn) [TCMDC-141766],12.26
17,CCN(c1cc(C)nc(Nc2ccc(Cl)cc2)n1)[C@H]1CCN(Cc2ccccc2)C1 [TCMDC-132205],-28.73
18,c1cc(OCCN2CCCC2)ccc1CNC1CCN(CC2CCCCC2)CC1 [TCMDC-141656],42.11
19,O=C(NCc1ccc(Cl)c(Cl)c1)c1ccc(C2CCCN(Cc3ccc4nc[nH]c4c3)C2)cc1 (centres unmarked) [TCMDC-133068],0.7535
20,Cc1nc2nc(N)nc(N)c2c(C)c1Cc1ccc(C#N)cc1 [TCMDC-137653],-12.58
21,Cc1ccc2nc(/C=C/c3cccc4cc[nH]c34)[nH]c2c1 [TCMDC-138896],83.23
22,Cc1ccc(NC(C)C(=O)Nc2ccccc2)cc1S(=O)(=O)N1CCCCCC1 (centres unmarked) [TCMDC-124868],-63.29
23,Cc1ccc(C(O)CNc2ccnc(Nc3cccc(-c4csc(C)n4)c3)n2)cc1 (centres unmarked) [TCMDC-136570],6.544

row,Compound,% Inhibition [%]
1,Cc1ccc(-c2cc(C(=O)Nc3ccc(S(=O)(=O)N4CCOCC4)cc3)[nH]n2)c(O)c1C [TCMDC-124306],74.46
2,Cc1ccc(NC(=O)C2CCC2)cc1-c1ccc(C(=O)NCC2CC2)cc1 [TCMDC-138709],-25.69
3,CNCCNCc1ccc(-c2ccc(-c3nc4c(C)cccc4[nH]3)cc2)cc1 [TCMDC-132837],80.14
4,COc1ccccc1Cc1c(C)nc2nc(N)nc(N)c2c1C [TCMDC-137247],65.53
5,Cc1ccc(NC(=O)c2cccc(CN3CCCN(CC4CCCCC4)CC3)c2)cc1F [TCMDC-135958],-34.77
6,c1ccc(CN2CCC(NCc3ccccc3-c3cccc(CNCc4ccc5c(c4)OCO5)c3)CC2)cc1 [TCMDC-140474],47.21
7,CC[C@H](C)CNC(=O)c1ccnc(-c2cccc(CN(C)C3CCN(C)CC3)c2)c1 [TCMDC-134243],-9.422
8,O=C(C=Cc1ccc(Cl)c(Cl)c1)NCCCCCN1CCC(CCNC(=O)c2cccc3ccccc23)CC1 [TCMDC-139565],43.11
9,C=C[C@H]1CN(CCCCCCC)CC[C@H]1C[C@@H](Cc1ccnc2ccc(OC)cc12)OC(=O)[C@](OC)(c1ccccc1)C(F)(F)F [TCMDC-139560],78.38
10,CC(C)C[C@H](Nc1ccnc(NCC2CCCCC2)n1)C(=O)Nc1ccccc1 [TCMDC-134714],-42.51
11,O=C(/C=C/c1ccc(Cl)c(Cl)c1)NC1CCC(CN2CCC(c3c[nH]c4ccccc34)C(O)C2)CC1 (centres unmarked) [TCMDC-139645],-15.82
12,CCOc1cccc2nc(NCCCNCc3ccc(Cl)c(Cl)c3)cc(NCCCNCc3ccc(Cl)c(Cl)c3)c12 [TCMDC-139413],102.1
13,COCCN1CCN(Cc2ccc(-c3cccc(-c4nc5ccccc5[nH]4)c3)cc2)CC1 [TCMDC-132559],86.66
14,CC(CCCCOCCc1ccccc1)NCC(O)c1cc(Cl)c(N)c(Cl)c1 (stereo not drawn) [TCMDC-132072],16.2
15,CC(=O)Nc1ccc(C(=O)NC2CCN(c3ccnc4cc(Cl)ccc34)CC2)cc1 [TCMDC-133572],1.937
16,CC(=O)Nc1cccc(C(=O)Nc2cccc(-c3cccc(-c4nc5ccc(F)cc5[nH]4)c3)c2)c1 [TCMDC-132137],91.99
17,CCOC(=O)c1c(CNc2ccncc2)n(C)c2cc(Br)c(OC(C)=O)cc12 [TCMDC-125700],-53.66
18,O=C(Nc1ccc(Cl)cc1)c1cccc(S(=O)(=O)NC2CCN(CC3CCCCC3)CC2)c1 [TCMDC-132807],80.59
19,Cc1cccc2nc(-c3ccc(-c4ccc(CNCCCN5CCCC5=O)cc4)cc3)[nH]c12.O=C(O)C(F)(F)F [TCMDC-132763],3.748
20,Cc1ccc(C(=O)NC2C(=O)NC2c2ccccc2)c(C)c1 (centres unmarked) [TCMDC-131386],4.246
21,O=C(Nc1ccc(-c2ccccc2)cc1)Nc1cccc(OCCN2CCCC2)c1 [TCMDC-139541],-48.88
22,CCC(C)C(COC(=O)c1cc(OC)c(OC)c(OC)c1)N(C)CCN(C)C(COC(=O)c1cc(OC)c(OC)c(OC)c1)C(C)CC (stereo not drawn) [TCMDC-131453],2.796
